Screens from PubChem BioAssay.
This is a sample that favours compounds with a hit; in the whole collection about 0.71% have one here.
ERG Ets-DNA blk: ERG Ets/DNA interaction inhibition. P11308. fluorescence polarization, His-ERG Ets domain / labelled DNA. Potency, µM (series often up to 76.9 µM), for inactives: top-dose FP activity, negative = inhibition, actives largely listed as inhibitors. 370,000 compounds, 0.028% hits; active = well fitted inhibition curve with a large enough effect in the polarisation, with a control signal flat; inconclusive = small, poorly fitted or top-dose-only effect, or effect the other way, or a change in a side signal; inactive = no such curve, though single readings can be large or run the other way; the % refers to the polarisation;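 also: polarization taken with two DNA probes labelled with fluorescein and Texas red; % of control where 0% means no effect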
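His-tagged ERG Ets domain (1 uM in the protein solution; 300mM KCl, 50mM Tris-HCl, 1mM EDTA, 1mM DTT, pH 7.5) received compound, then a probe mix of 5 nM fluorescein-DNA and 100nM Texas-615-DNA. Fluorescence polarization was read for both dyes.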
TRb-SRC2 inh: TRbeta-SRC2 interaction inhibition; Potency, µM (series often up to 106 µM), for the others: at the top dose activity change, negative = inhibition, hits mostly inhibitors; TRbeta-SRC2 peptide binding, fluorescence polarization; receptor liganded with 1 µM T3; 280,000 compounds, 0.065% hits;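 also: plate controls were bound peptide for no effect and peptide without receptor for full effect; nearly all actives have a fitted effect of over 50% in size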
Target sequence (P10828 whole entry, looked up): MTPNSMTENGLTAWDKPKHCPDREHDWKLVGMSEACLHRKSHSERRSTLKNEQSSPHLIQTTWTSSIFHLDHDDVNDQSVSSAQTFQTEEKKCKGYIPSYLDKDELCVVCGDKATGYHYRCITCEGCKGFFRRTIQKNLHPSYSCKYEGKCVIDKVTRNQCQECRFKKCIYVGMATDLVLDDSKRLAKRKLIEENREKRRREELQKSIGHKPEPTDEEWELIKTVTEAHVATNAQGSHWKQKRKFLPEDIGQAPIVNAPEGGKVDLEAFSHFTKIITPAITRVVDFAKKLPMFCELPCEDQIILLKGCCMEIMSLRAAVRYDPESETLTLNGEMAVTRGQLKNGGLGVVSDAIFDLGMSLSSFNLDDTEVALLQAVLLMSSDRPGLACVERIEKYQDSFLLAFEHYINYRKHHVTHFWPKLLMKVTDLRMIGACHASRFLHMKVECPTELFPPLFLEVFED
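Human TRb LBD (0.6 uM) plus Texas Red-labeled SRC2 peptide (20 nM), 1uM T3, 5% DMSO, 5 hr at ambient temperature. Decreased polarization (555/632 nm) flags inhibition; data normalized to free and bound peptide controls.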
TexasRed fluor: alters Texas Red total fluorescence, flagging assay interference | TRb/SRC2 Texas Red total fluorescence interference | Potency, µM (titrated, usually from 106 µM), for inactives: top-dose fluorescence change, negative = quenching | 280,000 compounds, 0.29% hits; active = well fitted curve in either direction with a large enough effect; inconclusive = small, poorly fitted or top-dose-only effect; also: % is scaled to controls: 0 for no effect and ±100 for the full control effect
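Human TRb ligand-binding domain at 0.6 uM with 20 nM Texas Red SRC2 peptide in Tris buffer containing 1 uM T3 and 5% DMSO, incubated with compound 5 h at ambient temperature. Total fluorescence (555/632 nm) calculated as parallel + 2 × perpendicular.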
RGS12 GoLoco inh: inhibitors of human Gai1-RGS12 GoLoco interaction (red fluorophore) | P63096 | Gai1:RGS12 GoLoco peptide FP, rhodamine, 10 min | Potency, µM (doses to about 61.6 µM), without a hit: top-dose activity, negative = inhibition, usual class: inhibitors | 230,000 compounds, 0.44% hits | AID 880; active = well fitted inhibition curve with a large enough effect, not every such curve was filed as active; inactive = no such curve, though single readings can be large or run the other way; also: % is scaled to controls: 0 for no effect and ±100 for the full control effect; nearly all actives have a fitted effect of over 30% in size
RECQ1 inh: RECQ1 (human) helicase inhibition. RECQ1 DNA unwinding, red fluorescence kinetic read. Potency, µM (highest dose often 57.3 µM), inactives show at the highest dose activity, negative = inhibition, usual class: inhibitors. P46063. 240,000 compounds, 0.54% hits. AID 2549;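 also: plate controls were vehicle for no effect and no enzyme for full effect; nearly all actives have a fitted effect of over 30% in size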
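50 nM RECQ1T1 preincubated 15 min with compound in Tris pH 8.0 buffer with MgCl2, DTT, Tween-20 and 2.5 ug/ml poly(dI-dC); started with 200 nM TAMRA/BHQ-2 forked duplex and 2 mM ATP. Unwinding read as fluorescence (525/598 nm), two reads 2 h apart.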
BLM helicase inh: blocks DNA unwinding by human BLM helicase; P54132; recombinant BLM DNA unwinding, fluorescence dequenching; Potency, µM (doses to about 56.1 µM), inactives show top-dose activity change, negative = inhibition, hits mostly inhibitors; 350,000 compounds, 0.2% hits; AID 2528;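 also: plate controls were vehicle for no effect and no enzyme for full effect; nearly all actives have a fitted effect of over 35% in size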
Starred values were filed as active, the others as inactive; [ ] = dose if it differs, or a comment. Unless noted, calls follow the shape of the dose curve; as a rule, active = well fitted curve in the direction sought with a large enough effect; inconclusive = small, poorly fitted or top-dose-only effect, or another doubt; inactive = no such curve, though single readings can be large; an effect the other way counts as inactive or inconclusive. Potency is read from the fitted curve at half-maximal effect.

`O=C(O[C@@H]1OC2COC(=O)c3cc(O)c(O)c(O)c3-c3c(cc(O)c(O)c3O)C(=O)O[C@@H]([C@H]1O)[C@@H]2O)c1cc(O)c(O)c(O)c1` gave ERG Ets-DNA blk 1%, TRb-SRC2 inh 3%, TexasRed fluor -1%, RGS12 GoLoco inh -38%, RECQ1 inh -29% and BLM helicase inh 5.6µM*.
`CCSc1ncc(Cl)c(C(=O)Nc2nc3ccc(OC)cc3s2)n1` gave ERG Ets-DNA blk -1%, TRb-SRC2 inh inconclusive, TexasRed fluor 2.5µM*[quencher] and BLM helicase inh -5%.
Screening Cc1ccc(CSC2=Nc3ccccc3C3=NC(CCC(=O)NCc4ccco4)C(=O)N23)cc1 (configuration not stated) returned ERG Ets-DNA blk -4%, TRb-SRC2 inh -5%, TexasRed fluor -1%, RGS12 GoLoco inh 3%, RECQ1 inh -13% and BLM helicase inh -8%.
CC(=O)NC1[C@H]([C@H](O)[C@H](O)CO)OC(C(=O)O)=C[C@H]1N=C(N)N (some centres not stated) was read as TRb-SRC2 inh -2%, TexasRed fluor -1%, RGS12 GoLoco inh 2% and BLM helicase inh -12%.
`COc1ccc(CNC(=O)c2cc(-c3cccs3)nc3ccccc23)c(OC)c1` gave ERG Ets-DNA blk 0%, TRb-SRC2 inh -10%, TexasRed fluor 0.022µM*[quencher] and BLM helicase inh -9%.
Screening Oc1cc(O)cc(O)c1 returned TRb-SRC2 inh -5%, TexasRed fluor -1%, RGS12 GoLoco inh 3% and BLM helicase inh -9%.
For COc1cccc(/C=N/NC(=O)c2cc3cc([N+](=O)[O-])ccc3s2)c1O the results were ERG Ets-DNA blk -10%, TRb-SRC2 inh 1%, TexasRed fluor -19%, RGS12 GoLoco inh 23%, RECQ1 inh -20% and BLM helicase inh 16µM*.
`CN(CC(=O)NCc1ccccc1)S(=O)(=O)c1ccc2[nH]c3c(c2c1)CCCC3` gave ERG Ets-DNA blk -3%, TRb-SRC2 inh -4%, TexasRed fluor 0% and BLM helicase inh -10%.
CC(C)CC(=O)NC(=S)Nc1ccc(Cl)cn1 was read as ERG Ets-DNA blk -1%, TRb-SRC2 inh -21%[53 µM], TexasRed fluor 4µM*[quencher], RGS12 GoLoco inh 52%, RECQ1 inh -1% and BLM helicase inh 2%.
For COc1ccc(OC)c(NCc2cccn2-c2nnc(N3CCCCC3)s2)c1 the results were ERG Ets-DNA blk -14%, TRb-SRC2 inh 9%, TexasRed fluor -3% and BLM helicase inh -10%.
`COc1ccc(C(=O)OCC[N+]2(C)CCOCC2)cc1` gave ERG Ets-DNA blk -6%, TRb-SRC2 inh 1%, TexasRed fluor 2%, RGS12 GoLoco inh 7.9µM*, RECQ1 inh -7% and BLM helicase inh 2%.
Screening C=C(C)C(=O)Nc1cccc(C2=NOC3(C2)C[C@@H](C(N)=O)N(C(=O)C(=C)C)C3)c1 (some centres not stated) returned ERG Ets-DNA blk -13%, TRb-SRC2 inh 0%, TexasRed fluor 0%, RGS12 GoLoco inh 1%, RECQ1 inh inactive and BLM helicase inh -2%.
CC1=C(C(=O)Nc2ccccc2)C(c2cccc(O)c2)n2nc(-c3ccccc3Cl)nc2N1 (configuration not stated) was read as ERG Ets-DNA blk 1%, TRb-SRC2 inh -3%, TexasRed fluor -14% and BLM helicase inh -6%.
`Cc1c(C(=O)Nc2ccccc2)cn2c(nc3ccccc32)c1C#N` gave ERG Ets-DNA blk -4%, TRb-SRC2 inh 1%, TexasRed fluor 0%, RGS12 GoLoco inh 60%, RECQ1 inh inactive and BLM helicase inh -4%.
`CN(C)c1ccc2c(-c3ccccc3)c3ccc(=[N+](C)C)cc-3oc2c1` gave TRb-SRC2 inh 0.1µM*, TexasRed fluor 0.89µM*[fluorescent], RECQ1 inh 28µM* and BLM helicase inh 28µM*.
O=C1c2ccccc2C(=O)c2c(NC(=O)c3ccc4c5c(ncnc35)-c3ccccc3C4=O)cccc21 was read as RGS12 GoLoco inh 2%[14.2 µM].
